HCMV antiviral = inhibitors of human cytomegalovirus | HFF cells, HCMV-luciferase reporter, 72 h; active compounds read low | 4.5% of 410,000 active | activity change, negative = inhibition, % at 57.5 µM; in the data active = activity change below about -60%; inconclusive = no clear call, values can overlap the other calls; inactive = above about -39%
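After 16 h attachment at 37C, HFF cells received test compound and HCMV-luciferase (1 PFU/cell); reporter luminescence read 72 h later, data normalized against buffer-only and known inhibitor Salinomycin.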
FMDV inh = blocks foot and mouth disease virus. Potency, µM (highest dose often 57.9 µM), for the others: at the highest dose activity change, negative = inhibition, hits mostly inhibitors. AID 1159524. 1.2% of 410,000 active. FMDV antiviral cell-based qHTS; calls by dose curve; tested in HEK293T cells; also: read-out not given here; potency is read from the fitted curve at half-maximal effect; nearly all actives have a fitted effect of over 45% in size
HCV inh = blocks hepatitis C virus. Huh7.5.1 HCVcc-Cre infection, luciferase reporter, 44 h. Potency, µM (titrated, usually from 41.8 µM), for the others: at the top dose activity change, negative = inhibition, usual class: inhibitors. 3.4% of 340,000 active. AID 651820; active = well fitted inhibition curve with a large enough effect; inconclusive = small, poorly fitted or top-dose-only effect, or another doubt; inactive = no such curve, though single readings can be large or run the other way; also: potency is read from the fitted curve at half-maximal effect
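1,000 cells/well; 4 h culture; + compound; + HCVcc-Cre (~0.5 moi); 44 h; luciferase substrate, RT 15 min; read 15 sec.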
Lassa entry inh = blocks Lassa virus binding to or entry into cells; AID 540256; Potency, µM (top dose mostly 37.9 µM), for inactives: top-dose activity change, negative = inhibition, actives largely listed as inhibitors; Lassa virus pseudotype entry inhibition, cell reporter; 1.2% of 300,000 active; calls by dose curve; tested in HEK293 cells; also: potency is read from the fitted curve at half-maximal effect; nearly all actives have a fitted effect of over 50% in size
MARV entry inh = Marburg virus entry inhibition. Marburg virus pseudotyped entry inhibition, cell reporter. Potency, µM (titrated, usually from 37.8 µM), inactives show at the highest dose activity change, negative = inhibition, usual class: inhibitors. 1.8% of 300,000 active. AID 540276; calls by dose curve; tested in HEK293 cells; also: potency is read from the fitted curve at half-maximal effect
Numbers without * were called inactive; ? = inconclusive; . = not tested or not shown; ! = repeats disagree; [ ] = dose if it differs, or a comment. Hits are enriched below; roughly 7.9% of the tested compounds scored in any of these assays. % is scaled to controls: 0 for no effect and ±100 for the full control effect.

SMILES	HCMV antiviral	FMDV inh	HCV inh	Lassa entry inh	MARV entry inh
COc1cc(C(C(=O)NC2CCCCC2)N(Cc2cccs2)C(=O)Cc2c[nH]c3ccccc23)cc(OC)c1OC (stereo not drawn)	-79*	?	?	-17%	-32%
Cc1oc2ccc(O)c(CN3CCCCCC3)c2c1C(=O)Nc1cccc(C(F)(F)F)c1	-86*	-29%	.	?	?
C=CCc1cccc(/C=N/NC(=O)C(C)Nc2cccc(C)c2)c1O (stereo not drawn)	-80*	-13%	?	11µM*	?
Cc1cccc(Nc2cc(C)c3c(O)cccc3n2)c1C	-65*	4%	?	?	?
O=C(CSc1ncnc2[nH]ncc12)Nc1nc(-c2ccc(F)c(F)c2)cs1	-90*	14µM*	?	?	?
CC(C)Cn1c(/C=N/Nc2nc3ccccc3[nH]2)nc2ccccc21	-97*	25µM*	2.5µM*	?	?
O=C(CNC(=S)N(Cc1ccccc1F)C1CCCCC1)NCC1CCCO1 (stereo not drawn)	-61*	0%	-13%	4.5µM*	?
Cc1ccc(-c2nc(CS(=O)CC(=O)NCCN(CC(C)C)CC(C)C)c(C)o2)cc1 (stereo not drawn)	9	-16%	11µM*!	1%	?
O=c1cc(N2CCCCC2)c(-c2ccccc2)nn1Cc1c(Cl)cccc1Cl	?	?	?	13µM*	?
Cc1cc(N2CCN(S(=O)(=O)c3ccc(Cl)c(Cl)c3)CC2)c2ccccc2n1	?	?	11µM*	.	.
Cc1cc(C)cc(C(=O)N(C)[C@H](Cc2ccc(-c3ccccc3)cc2)C(=O)N[C@@H](Cc2c[nH]c3ccccc23)C(=O)O)c1	.	-22%	.	.	.
O=C(NCc1ccccn1)Nc1cc(Cl)ccc1Cl	-67*	8%	4%	.	.
CCOc1ccc(/C=C/c2nc(C#N)c(NCc3ccccc3)o2)cc1	-93*	?	.	-20%[46.1 µM]	-19%[46.1 µM]
O=C(NCCCN1CCC(Cc2ccccc2)CC1)c1ccc2nc(N3CCOCC3)sc2c1	0	-25%	10µM*	.	.
C=CCOc1ccc(CN(C)CC(O)COc2cccc3ccccc23)cc1 (stereo not drawn)	54	-26%	32µM*	?	?
O=C(CC(NC(=O)C(F)(F)F)c1ccccc1)Nc1nnc(CCc2ccccc2)s1 (stereo not drawn)	-65*	-17%	34%	-7%	?
CCN(CC)CCCNC(=O)c1cc2c(-c3ccc(Cl)cc3)nn(C)c2s1	.	-6%	11µM*	.	.
Cn1cc(CNCc2cn[nH]c2-c2ccc(F)cc2)c(-c2ccc3c(c2)OCCO3)n1	-28	-2%	2%	.	.
Cc1ccccc1C(=O)NCCCNC(=O)c1ccccc1C	11	6%	18%	-18%	5%[46.1 µM]
OCCN1CCN(c2ncnc3c2ncn3[C@H]2CN(Cc3cccc(C(F)(F)F)c3)C[C@@H](CO)O2)CC1	-62*	-1%	.	.	.
O=C(NC1CCCc2ccccc21)c1n[nH]c(=O)c2ccccc12 (stereo not drawn)	-31	-7%	22µM*	-6%	-23%[46.1 µM]
Cc1cccnc1CN1CCN(C(=O)c2cc(COc3ccc4ncccc4c3)on2)CC1	-83*	13µM*	4µM*	?	?
CCCC(=O)Oc1ccccc1C1SCc2cc(C)c(C)cc2CS1	-60*	-18%	-26%	?	?
COc1ccc(OC)c(-c2nnc3n2N=C(c2ccc(OC(F)F)c(OCC4CC4)c2)CS3)c1	-5	?	.	.	.
Cc1cc(N2CCN(C(=O)/C=C/C(=O)O)CC2)c2ccccc2n1	?	-8%	-1%	.	.
SMILES	HCMV antiviral	FMDV inh	HCV inh	Lassa entry inh	MARV entry inh
O=C(CSc1c2c(nc3cc(Cl)ccc13)CCCC2)NCc1ccco1	-19	?	11µM*	-2%	?
COCCNC(=O)c1ccc(CN2CCC(Cc3ccccc3)CC2)cc1	-2	-9%	-24%	0%	-3%
Cc1ccc(S(=O)(=O)N2CCN(C(=O)CNC(=O)c3ccc(Br)o3)CC2)cc1	-25	-15%	0%	0%[46.1 µM]	2%
O=C(c1cc(-c2ccc(Cl)cc2)n[nH]1)N1CCN(S(=O)(=O)c2ccc(Br)s2)CC1	?	-27%	.	?	.
C=COC[C@H]1CN2[C@@H](CC[C@@H](C)[C@@H]2c2ccc(Br)cc2)C(=O)O1	.	.	.	.	-1%[14.2 µM]
Nc1ncnc2c1ncn2C1CCCO1 (stereo not drawn)	-73*	-22%	-4%	?	?
COc1ccc(OC)c(-c2cc(Cl)c3c(c2)CC(CNC(=O)c2cnn4cccnc24)O3)c1 (stereo not drawn)	.	32%	.	.	.
N#Cc1ccc(NC(=O)N[C@H]2CC[C@@]34CCCN3C(=O)CCC[C@H]4C2Cc2ccccc2)cc1 (stereo partly drawn)	1	.	.	.	.
Cc1ccc(C)c(S(=O)(=O)c2nnn3c2nc(NC2CCCC2)c2sccc23)c1	-107*	?	.	?	.
O=C(NCc1ccccc1Cl)c1cc2c(s1)-c1ccc(Cl)cc1SC2	-25	39%	.	-3%[46.1 µM]	1%[46.1 µM]
Clc1ccc(-c2nnc3c4ccccc4nc(N4CCOCC4)n23)cc1Cl	-90*	-21%	6%	0%	?
CC1=C(C(=O)Nc2ccc(C)cc2C)C(CC(C)C)n2nc(SCc3ccccc3C)nc2N1 (stereo not drawn)	-7	11%	.	-5%[46.1 µM]	29%[46.1 µM]
COc1ccc(C2CC(C(F)(F)F)n3nc(C(=O)N(C)Cc4cn(C)nc4C)c(Cl)c3N2)cc1 (stereo not drawn)	-26	-18%	-5%	-2%	-13%
O=C(c1ccco1)N1CCN(S(=O)(=O)c2ccc(Br)cc2)CC1	?	-5%	14%	.	.
NS(=O)(=O)c1ccc(CCNC(=O)c2ccc(NC3=NC4CS(=O)(=O)CC4S3)cc2)cc1 (stereo not drawn)	.	11%	10%	-1%[46.1 µM]	3%[46.1 µM]
CCCN(CCC)[C@H]1CCc2c(F)ccc(O)c2C1	.	.	.	17%	11µM*
CCN(CC)S(=O)(=O)c1cc(C(=O)OCC(=O)Nc2ccc(-c3nc4ccc(C)cc4s3)cc2)ccc1F	?	-17%	-13%	3.2µM*!	?
CCOC(=O)C1CCCN(CC(=O)N2CCCc3c2c(=O)oc2ccc(OCc4ccccc4)cc32)C1 (stereo not drawn)	34	-19%	.	15%[46.1 µM]	0%[46.1 µM]
Cc1cccc(Nc2nc(NCCCN3CCOCC3)nc(N)c2[N+](=O)[O-])c1	?	?	?	-9%	?
COc1cccc(C(=O)Nc2cccc(-c3nc4ncccn4c3C)c2)c1	74	30%	.	4%[46.1 µM]	.
CCNC(=O)c1ccc2c(c1)C1C3CCC(C3)C1C(c1ccccc1)N2 (stereo not drawn)	-63*	-18%	10%	?	-4%
COC1=C[C@H](C(=O)NC2CCN(Cc3ccccc3)CC2)[C@@]2(C)Cc3ccccc3[C@@H]2CC1=O	.	.	.	.	-18%[14.2 µM]
CCc1ccc(CNC(=O)CCCn2c(=O)c3cccn3c3cccnc32)cc1	12	-14%	10µM*	.	.
CC(=O)n1c2ccccc2c2ccccc21	10	1%	?	7%	0%
CCOC(=O)N1CCC(N(CCN(C)C)C(=S)Nc2ccc(Oc3ccccc3)cc2)CC1	?	-18%	11µM*	?	?

Screens deposited in PubChem BioAssay by National Center for Advancing Translational Sciences (NCATS).
